Screens (PubChem)
A selection: hits, their analogues and other compounds. The true share with any hit is near 1.4%.
GLD-1 RNA inh: GLD-1-TGE RNA interaction inhibition (C. elegans); hit rate 0.44% among 320,000; inhibition, % at 5.96 µM; AID 2280; purified GLD-1 + fluorescein TGE RNA, fluorescence polarization;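 active = percent inhibition above a per-plate cutoff, the plate mean of test compounds plus 3 SD, cut at about 30% in these data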;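 also: 0% = DMSO wells with GLD-1 and probe and 100% = wells lacking GLD-1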
Target sequence (Q17339 whole entry, looked up): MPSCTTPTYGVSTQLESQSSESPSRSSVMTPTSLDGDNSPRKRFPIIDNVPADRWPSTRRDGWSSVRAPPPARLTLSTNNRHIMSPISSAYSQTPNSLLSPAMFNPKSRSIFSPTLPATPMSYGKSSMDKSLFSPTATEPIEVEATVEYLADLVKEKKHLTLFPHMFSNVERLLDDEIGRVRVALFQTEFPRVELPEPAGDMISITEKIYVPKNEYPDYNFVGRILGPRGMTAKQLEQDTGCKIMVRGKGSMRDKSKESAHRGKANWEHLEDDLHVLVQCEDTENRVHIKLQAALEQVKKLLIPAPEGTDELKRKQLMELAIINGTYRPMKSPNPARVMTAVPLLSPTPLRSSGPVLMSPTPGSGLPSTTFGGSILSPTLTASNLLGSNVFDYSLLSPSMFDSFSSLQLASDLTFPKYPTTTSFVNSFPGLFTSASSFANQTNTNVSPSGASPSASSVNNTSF
MEX-5 binding: C. elegans MEX-5 TCR-2 RNA binding activity; Q9XUB2; MEX-5/FITC-TCR2 RNA binding, fluorescence polarization; hits give low values; activity score (negative = inhibition of binding), % at 10 µM; hit rate 0.38% among 300,000; AID 1832;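 active = inhibition past about -25% in most replicates, and total fluorescence under double the plate's negative control median, limit read from the data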;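 also: 0% = DMSO and -100% = 5 µM competing unlabeled TCR2 RNA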
MCL1 BIM primary: inhibitors of human MCL1 binding to BIM-BH3 peptide | Q07820 | GST-MCL1 / FITC-Bim-BH3 fluorescence polarization | inhibition, % at 10.9 µM | hit rate 0.68% among 320,000 | AID 2057;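 active = inhibition above the mean inhibition of all tested compounds plus 3 SD, set per campaign, cut at about 40% in these data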;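 also: 0% = DMSO wells and 100% = unlabeled Bim-BH3 peptide control; higher means more loss of mP so more displacement of Bim peptide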
eLon inh: inhibitors of E. coli Lon protease. AID 602123. inhibition, % at 7.94 µM. hit rate 0.42% among 360,000. purified E. coli Lon protease, fluorescence polarization; in the data active = inhibition above about 13%, passing the limit was not always enough;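 also: 0% = enzyme with probe and DMSO and 100% = no enzyme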
Bcl-xL primary: inhibitors of human Bcl-xL; Q07817; GST-Bcl-xL / FITC-Bim BH3 peptide fluorescence polarization; inhibition, % at 10.9 µM; hit rate 0.7% among 320,000;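 active = inhibition above the mean of all tested compounds plus 3 SD, cutoff set per campaign, cut at about 30% in these data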;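 also: 0% = DMSO wells and 100% = unlabeled Bim-BH3 peptide competitor; inhibitors lower millipolarization by displacing the labeled peptide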
EBV gp42 block: blocks Epstein-Barr virus glycoprotein 42 binding. Q1HVG2. Fluorescence polarization binding assay, mP read-out. inhibition, % (tested at 21.74 µM). hit rate 0.42% among 220,000; in the data active = inhibition above about 50%
Target sequence (Q1HVG2 whole entry, looked up): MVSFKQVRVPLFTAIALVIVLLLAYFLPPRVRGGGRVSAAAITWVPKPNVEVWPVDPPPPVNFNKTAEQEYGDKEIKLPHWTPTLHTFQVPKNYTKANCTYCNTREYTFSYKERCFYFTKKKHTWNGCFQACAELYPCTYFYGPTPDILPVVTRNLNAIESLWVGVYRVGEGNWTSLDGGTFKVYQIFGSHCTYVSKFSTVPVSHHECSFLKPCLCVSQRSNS
* hit, by the source's call; u = inconclusive; x = no result shown.

SMILES	GLD-1 RNA inh	MEX-5 binding	MCL1 BIM primary	eLon inh	Bcl-xL primary	EBV gp42 block
Cc1c(Br)c([N+](=O)[O-])nn1CC(=O)Nc1ccc2nc3n(c(=O)c2c1)CCCC3	-6.3	0.6	-0.6	-5.7	2.6	x
Cn1c(=O)c2[nH]c(N=NNc3ccccc3F)nc2n(C)c1=O	2.4	-33.9*	19.7	-0.6	10.3	-6.9
Cc1ccc(/C=C/C(=O)O)cc1S(=O)(=O)N1CCc2ccccc2C1	0.3	2.0	-7.1	2.7	-0.4	-9.8
C=CCOC(=O)c1cc(-c2ccc(/C=C3\C(=O)NC(=O)C(C#N)=C3C)o2)ccc1Cl	x	x	x	-44.0	x	57.5*
N#CC(C#N)=C1C=C2C=C(N3CCCCC3)CCC2CC1 (centres undefined)	29.3	x	36.8	x	35.4*	-101.9
CCN1/C(=C/C=C/C=C/C=C/c2sc3ccccc3[n+]2CC)Sc2ccccc21	-130.8	27.4	8.5	-31.7	6.9	x
COc1ccccc1C(=O)N/C(=C\c1ccc(Br)cc1)C(=O)NCCO	5.4	0.2	5.5	-7.3	3.6	-2.4
C/C=C/c1cccc(-c2nc(C(=O)N3CCN(C)CC3)cc3c2[C@@H](CCO)N(C(=O)NC(C)C)C3)c1	x	x	x	-0.8	x	x
CCOC(=O)N1CCN(S(=O)(=O)c2ccc(OC)c(Br)c2)CC1	3.5	0.3	-4.0	8.2	1.9	x
CC(C)N=c1c([N+](=O)[O-])nn(C)n1O	2.1	1.2	0.3	4.3	5.7	-0.4
COc1ccc(-c2nnc(-c3cc4c(ccc5ccccc54)oc3=O)o2)cc1	-6.9	-41.7*	13.4	-6.2	6.1	50.7*
N=c1oc2ccc3ccccc3c2cc1-c1nc(-c2ccccc2)cs1	-1.5	-7.9	-9.4	-4.2	0.9	66.5*
CN(C)CCCNc1cc(O)c2ncccc2c1	33.4*	x	x	17.0	x	x
CN1CCc2c(sc3c2C(=O)NC(/C=C\c2ccccc2)N3)C1 (centres undefined)	3.8	-7.7	11.4	-79.9	15.6	-8.0
CCCOc1ccc(/C=c2\sc3nc(-c4ccco4)nn3c2=O)cc1OCC	3.5	-67.4*	17.4	-10.8	2.8	36.0
CC(C)(C)c1csc(NC(=O)Cc2ccc(S(=O)(=O)N3CCOCC3)s2)n1	21.7	-3.7	34.7	-0.8	32.8*	x
CC(=O)C1=C(c2ccccc2)NC(=O)NC1c1cccs1 (centres undefined)	-3.9	-4.0	3.1	-8.4	5.7	x
CC1CCc2nn(CC(=O)NCCN3CCCCC3C)cc2C1 (centres undefined)	4.5	-35.0*	17.7	3.9	17.4	5.0
Cn1c(=O)n(CC(=O)N2CCN(c3nnc(-c4ccccc4)c4ccccc34)CC2)c2ccccc21	3.2	-2.5	3.8	6.2	5.5	-1.5
CCSc1nnc(NC(NC(C)=O)(C(F)(F)F)C(F)(F)F)s1	0.4	1.0	-3.9	4.6	8.1	-7.7
Cc1ccc(C)c(NC(=O)CCN2CCCCC2)c1	2.8	-0.7	4.7	2.0	3.1	x
Cc1oc2c(CN3CCC(C)CC3)c(O)ccc2c(=O)c1-c1ccccc1	13.5	-0.7	6.2	-4.3	34.0*	x
COc1ccc(C2=CC3=C(Br)C(=O)C(C)(OC(=O)c4ccc(Cl)nc4)C(=O)C3=CO2)cc1 (centres undefined)	9.1	-30.3*	26.4	x	20.9	19.4
COc1ccc(/C=N/N=C2/NC(=O)CC(C(=O)O)S2)cc1 (centres undefined)	-8.0	0.5	4.0	-12.1	2.2	-0.3
CCOC(=O)c1c(C)[nH]c(C)c1C(=O)CSc1nc2ccccc2n1CC	-0.4	2.4	-2.0	-9.9	-0.7	122.0*
SMILES	GLD-1 RNA inh	MEX-5 binding	MCL1 BIM primary	eLon inh	Bcl-xL primary	EBV gp42 block
Cc1cc(C(=O)O)ccc1-c1ccc(/C=C2\NC(=O)N(Cc3ccccc3Cl)C2=O)o1	-4.1	-10.9	29.0	-10.8	8.3	-34.1
COc1ccc(OC)c2cc3ccccc3cc12	x	x	x	42.9	x	x
COCCCN1C(=O)C2C(C(=O)Nc3cccc(Cl)c3)C3C=CC2(O3)C1C(=O)NC1CCCCC1 (centres undefined)	-7.3	0.3	2.4	1.3	2.8	x
O=C(c1ccc(Cl)cc1)C1C2C(=O)N(c3ccccc3)C(=O)C2C2CCCN21 (centres undefined)	x	-29.5*	x	5.9	x	81.3*
COc1cc(NS(=O)(=O)c2ccc(-c3ccc(=O)[nH]n3)o2)cc(OC)c1OC	-4.0	0.2	-0.8	-3.2	-1.2	x
CC(C)OCCCNC(=O)C(=O)NCCCOC(C)C	19.3	-0.9	1.3	-9.3	40.0*	6.0
C[C@@H]1Cc2c(O)c(O)cc(O)c2C(=O)O1	10.5	-44.8*	6.0	-1.4	6.8	-1.3
O=C(N/N=C/c1ccc(-c2cccc([N+](=O)[O-])c2)o1)c1ccccc1O	8.3	3.5	9.3	5.4	11.1	4.9
C=CCOc1ccccc1CN(C(=O)CCl)c1ccc2c(c1)OCO2	-1.1	-0.4	5.3	0.3	7.0	x
Cc1cccc(S(=O)(=O)c2c(N)n(Cc3ccco3)c3nc4ccccc4nc23)c1	68.7*	-0.1	16.8	-45.5	37.1*	3.7
O=[N+]([O-])c1ccc(Sc2cccc3cccnc23)c2cccnc12	1.0	-14.4	0.1	0.2	2.3	62.0*
COc1nc(NCCC2=CCCCC2)nc(OC)n1	10.1	0.2	4.3	-9.2	2.3	137.8*
O=C(CCl)NCCN1C(=O)S/C(=C\c2cccnc2)C1=O	-3.6	-59.7*	6.2	6.0	1.8	-26.0
C[C@H](NC(=O)[C@@H]1CCCN1C(=O)[C@@H]1CCCN1C(=O)c1ccc(Cl)cc1)c1ccccc1	x	x	x	1.6	x	x
CCOc1ccc(C(C)NC(=O)c2ccc3c(c2)NC(=O)C(C)S3)cc1OCC (centres undefined)	4.6	x	-2.4	2.8	2.5	x
CCN(CC)C(=O)Oc1ccc2c(c1)O/C(=C\c1ccco1)C2=O	-3.0	-3.4	1.2	-4.9	1.8	x
CC(=O)Nc1nnc(SCc2cccc(F)c2)s1	0.1	-2.1	2.1	-3.6	47.2*	-18.7
CC(=O)Nc1nc2n(n1)C(c1ccc(Cl)cc1)C=C(C)N2 (centres undefined)	3.1	-1.5	6.6	-1.1	7.7	-4.8
O=C(O)C1CN(c2ncccc2[N+](=O)[O-])C1	8.9	0.3	-2.3	7.8	1.5	-0.1
CC1=CC(=C(C#N)c2nc3ccccc3s2)C=C(C)N1Cc1ccco1	4.0	-2.7	-8.0	-13.9	1.0	157.4*
Cc1cc(C)c2cc(C#N)c(SCC(=O)Nc3ccc4c(c3)OCO4)nc2c1	0.6	0.3	3.3	14.7	3.9	-19.0
COc1ccc(-n2c(C)cc(/C=C3\SC(=S)N(Cc4ccco4)C3=O)c2C)cc1	29.9	-27.9*	-25.8	-206.5	-2.2	80.0*
CCOC(=O)C1C(=O)C=C(/C=C/c2ccc(N(C)C)cc2)CC1c1ccccc1 (centres undefined)	-42.5	u	-156.2	-163.8	-52.5	103.2*
Cc1[nH]c2ccccc2c1/C=N/NC(=S)NC(C)C	-16.3	-26.2*	-7.3	-32.2	-3.0	2.5
O=C1C=C(NNC(=O)c2ccccc2Br)CCC1	68.6*	-5.1	16.9	22.4	12.5	-0.3
